Data as given in paper PMC8769072, “Proteome‐scale mapping of binding sites in the unstructured regions of the human proteome” (Molecular Systems Biology, 2022).

Tests used:
[1] = molecular target: AP2B1 700-937, P63010
[2] = molecular target: ANKRA2 142-313, Q9H9E1
Chain of ANKRA2 142-313, Q9H9E1 (Q9H9E1 142-313): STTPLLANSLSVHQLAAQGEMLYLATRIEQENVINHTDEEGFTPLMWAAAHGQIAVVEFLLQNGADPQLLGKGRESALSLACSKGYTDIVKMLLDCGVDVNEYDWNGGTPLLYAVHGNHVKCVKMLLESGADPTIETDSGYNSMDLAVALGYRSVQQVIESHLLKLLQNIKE

Chain of AP2B1 700-937, P63010 (P63010 700-937): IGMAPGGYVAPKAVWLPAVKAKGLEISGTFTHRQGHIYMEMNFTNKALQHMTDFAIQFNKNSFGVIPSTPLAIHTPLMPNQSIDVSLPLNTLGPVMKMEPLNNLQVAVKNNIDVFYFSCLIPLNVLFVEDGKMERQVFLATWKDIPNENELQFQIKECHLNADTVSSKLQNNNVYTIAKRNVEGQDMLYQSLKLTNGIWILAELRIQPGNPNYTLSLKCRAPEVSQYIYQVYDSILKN

Row | Binder | selected by phage display [1] | selected by phage display [2]
1 | NPGLSWTDWPEPSLLE [PHF7, Q9BWX1] | confidence 3 (active) | –
2 | FTKVEHWSSFAALPWG [SLC35F4, A4IF30] | confidence 2 (active) | –
3 | WSHWEDSALPPPSLRP [RHBDD3, Q9Y3P4] | confidence 3 (active) | –
4 | SWEAFDSHGQESSGQL [F8A3, P23610] | confidence 2 (active) | –
5 | NFADFSQFEVFAASNV [REPS1, Q96D71] | confidence 3 (active) | –
6 | MPPSQLQLPTLPLVMV [FOXP3, Q9BZS1] | – | confidence 2 (active)
7 | WPASWGFPDASSTVPS [Q96NJ1] | confidence 2 (active) | –
8 | ITAWEAGWNVTNAIQG [SLC32A1, Q9H598] | confidence 3 (active) | –
9 | MSGWAEGPRMLSWAPF [TSPO2, Q5TGU0] | confidence 3 (active) | –
10 | RGVEWAAFGRDLFLAS [ELP2, Q6IA86] | confidence 3 (active) | –
11 | TVGKNHEWNWAFVAFT [SLC9A2, Q9UBY0] | confidence 2 (active) | –
12 | TESWMSPLAWLEKGVN [SPAG5, Q96R06] | confidence 2 (active) | –
13 | VGLPLPPTLPSLIPFI [SALL1, Q9NSC2] | – | confidence 2 (active)
14 | EKSPTDWALFTYEGNS [DBNL, Q9UJU6] | confidence 2 (active) | –
15 | ALLLPDLSLHVPPGGA [ZNF513, Q8N8E2] | – | confidence 2 (active)
16 | AESSQAVMSLPKLQQV [ZNF362, Q5T0B9] | – | confidence 4 (active)
17 | WTAWEADALFMQRDVY [ZNF532, Q9HCE3] | confidence 3 (active) | –
18 | LSHLGQVEPVPWADAF [ANKRD11, Q6UB99] | confidence 2 (active) | –
19 | VFPRPVLPSLTVSRVI [C16orf46, Q6P387] | – | confidence 4 (active)
20 | HERDPWYSWDQPGLRL [NDUFB8, O95169] | confidence 3 (active) | –
21 | AGLGGPVDFSDLPWPL [ARNTL, O00327] | confidence 2 (active) | –

Row | Binder | selected by phage display [1] | selected by phage display [2]
22 | LNSPAWEASGLHWSSL [GNAS, P84996] | confidence 3 (active) | –
23 | SQEDWTTFTHDRIRQL [INPPL1, O15357] | confidence 2 (active) | –
24 | YTSPSLPNISLGLQAT [HDAC5, Q9UQL6] | – | confidence 4 (active)
25 | TGQDIAPRDSPEWVAF [FRMPD1, Q5SYB0] | confidence 3 (active) | –
26 | APPFPQSTFTPWASWV [SPATA31E1, Q6ZUB1] | confidence 3 (active) | –
27 | VAAGWWAFAPPALQVL [SLCO4A1, Q96BD0] | confidence 2 (active) | –
28 | EATEEGWASFSAELSH [OBSCN, Q5VST9] | confidence 4 (active) | –
29 | MGGAAASWAGWAVTGV [SCYL1, Q96KG9] | confidence 3 (active) | –
30 | WDVPAWESTQHPWPVA [ZNF786, Q8N393] | confidence 4 (active) | –
31 | LPNLPNLNLNLPAPHI [GORASP2, Q9H8Y8] | – | confidence 2 (active)
32 | PEWEVAAPWGSVGPGA [GPR179, Q6PRD1] | confidence 2 (active) | –
33 | EKPVPTLPQFTMGPNV [EFNA3, P52797] | – | confidence 3 (active)
34 | MSARPSLPPLPAKPAG [SERTAD4-AS1, Q5TG53] | – | confidence 2 (active)
35 | ESFGGGFADFSTLSKV [EPS15, P42566] | confidence 3 (active) | –
36 | DSDGHTDAFVAYFADG [BBS5, Q8N3I7] | confidence 2 (active) | –
37 | PWTAFPKPSNSQPTSP [CGNL1, Q0VF96] | confidence 3 (active) | –
38 | EPSTTPNNWADFSSTW [ITSN1, Q15811] | confidence 4 (active) | –
39 | AEPFSSSSPTPLFPWF [KMT2A, Q03164] | confidence 2 (active) | –
40 | NLRLPSLDEQVIPARL [Q5PR19] | – | confidence 2 (active)
41 | NSISEPKGNPLAWQAF | confidence 3 (active) | –
42 | SANADFANFDAFGQSS [AGFG1, P52594] | confidence 3 (active) | –

Row | Binder | selected by phage display [1] | selected by phage display [2]
43 | VPVWEPQDWQQQLVNI [NTHL1, P78549] | confidence 3 (active) | –
44 | DSALSLPPLSLPHPHP [NTM-AS1, Q6ZSK4] | – | confidence 3 (active)
45 | WQAFESQPAAPAVPMN | confidence 2 (active) | –
46 | PGTLLPTPGLPQFPSA [OTP, Q5XKR4] | – | confidence 2 (active)
47 | EWLYGGPWDVHVHSDL [FIP1L1, Q6UN15] | confidence 2 (active) | –
48 | SMLKLPDLPQNSVKLQ [KIAA0586, Q9BVV6] | – | confidence 3 (active)
49 | EEEMEVPVLPKISLPI [NUP153, P49790] | – | confidence 2 (active)
50 | VELPALPSLPTLPTLP [PRX, Q9BXM0] | – | confidence 2 (active)
51 | AAKPSLPALDPMSMLF [TSHZ3, Q63HK5] | – | confidence 3 (active)
52 | SWAAFGDQQATESHHR [AFTPH, Q6ULP2] | confidence 3 (active) | –
53 | DPGAMEPWALPTWHSW [TSPOAP1, O95153] | confidence 2 (active) | –
54 | WGEPWGEPSTPATTVD [TNRC6A, Q8NDV7] | confidence 2 (active) | –
55 | ELLTVPDGWKEPAFSK [KRR1, Q13601] | confidence 3 (active) | –
56 | FDWSSFKPMGFEVSFL [ZNF292, O60281] | confidence 2 (active) | –
57 | QASLQAMSLPELSGAL [ANKS3, Q6ZW76] | – | confidence 2 (active)
58 | PWVPNWELGEPPGNAP [ZNF831, Q5JPB2] | confidence 3 (active) | –
59 | EERLRGWEAFLNAPEA [HTATSF1, O43719] | confidence 2 (active) | –
60 | ASSPVNWAAPWANAMN [TEX13C, A0A0J9YWL9] | confidence 3 (active) | –
61 | TQAQAALNFGWAFSWL [C12orf71, A8MTZ7] | confidence 2 (active) | –
62 | PQPKLPYLPTFPFSMP [NOBOX, O60393] | – | confidence 2 (active)
